PubChem BioAssay (NCI)
Compounds without any hit were thinned out: in the full panel of roughly 79,000, 15% have a hit. Active and inactive are the calls of the source. No stated cut-off is given here; in the data, active means growth inhibition above about 70%; inactive means the rest.

Assays:
[1] = NCI Yeast Anticancer Drug Screen. Data for the wt1 strain (AID 149);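 further: 0% = growth of vehicle-treated wt1 cultures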; conditions: S. cerevisiae wt1 strain (SPY 50644) growth inhibition, hits give high values
Method in brief: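 wt1 yeast, compound-treated; % growth inhibition vs vehicle control.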

[2] = NCI Yeast Anticancer Drug Screen. Data for the rad50EPP+ strain (AID 151);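 further: 0% = growth of vehicle-treated control cultures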; conditions: S. cerevisiae rad50 mutant strain, hits give high values
Method in brief: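 Measured: growth inhibition of rad50EPP+ yeast. Reference: vehicle-treated controls. Screen uses strains with defined genetic alterations in DNA damage repair or cell cycle control.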

[3] = NCI Yeast Anticancer Drug Screen. Data for the mgt1 strain (AID 153); conditions: S. cerevisiae mgt1 mutant growth inhibition, hits give high values
Method in brief: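 Compounds were applied to mgt1 mutant yeast, and growth was then compared against vehicle-treated control cultures to give percent inhibition.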

[4] = NCI Yeast Anticancer Drug Screen. Data for the rad50 strain (AID 155);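 further: 0% = growth of vehicle-only cultures of the same strain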; conditions: S. cerevisiae rad50 strain growth inhibition, hits give high values
Method in brief: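 Genetically altered yeast (DNA repair pathway); compound treatment; growth inhibition vs vehicle ctrl.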

[5] = NCI Yeast Anticancer Drug Screen. Data for the mec2-1 strain (AID 157); conditions: S. cerevisiae mec2-1 strain, hits give high values
Method in brief: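 Compounds were applied to mec2-1 yeast cells. Their growth was then compared with that of vehicle-treated cultures to give growth inhibition.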

[6] = NCI Yeast Anticancer Drug Screen. Data for the sgs1 mgt1 strain (AID 161);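 further: 0% = growth of cultures given vehicle only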; conditions: S. cerevisiae sgs1 mgt1 strain, hits give high values
Method in brief: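 Percent growth inhibition was derived by comparing compound-exposed mutant yeast with vehicle-exposed cultures. The strain carries alterations in DNA damage repair.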

[7] = NCI Yeast Anticancer Drug Screen. Data for the CLN2oe strain (AID 163);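 further: 0% = growth of vehicle-only control cultures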; conditions: S. cerevisiae CLN2oe strain, hits give high values
Method in brief: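 Cells of an engineered yeast line with disturbed cell-cycle regulation are treated with compound. Inhibition of growth is then calculated relative to the vehicle-treated reference.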

[8] = NCI Yeast Anticancer Drug Screen. Data for the cln2 rad14 strain (AID 165);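 further: 0% = growth equal to vehicle treated cultures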; conditions: S. cerevisiae cln2 rad14 strain, hits give high values
Method in brief: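 Strain: cln2 rad14 yeast, altered in cell cycle control and DNA damage repair. Read-out: growth inhibition vs vehicle.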

[9] = NCI Yeast Anticancer Drug Screen. Data for the bub3 strain (AID 167); conditions: S. cerevisiae bub3 mutant strain, hits give high values
Method in brief: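 Yeast carrying a defined mutation is treated with each compound, and growth is compared with that of vehicle-exposed cells to give inhibition.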

[10] = NCI Yeast Anticancer Drug Screen. Data for the wt2 strain (AID 169);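 further: 0% = growth of vehicle-treated yeast cultures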; conditions: S. cerevisiae wt2 strain growth inhibition, hits give high values
Method in brief: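 Growth of compound-treated yeast is measured and expressed as inhibition relative to vehicle-only controls.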

[11] = NCI Yeast Anticancer Drug Screen. Data for the sgs1 strain (AID 173);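 further: 0% = growth of vehicle-only control cultures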; conditions: S. cerevisiae sgs1 mutant, hits give high values
Method in brief: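 Strain with an altered DNA repair or cell cycle pathway exposed to compound. Growth then measured. Value = inhibition versus vehicle control.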

[12] = NCI Yeast Anticancer Drug Screen. Data for the mlh1 rad18 strain (AID 175); conditions: S. cerevisiae mlh1 rad18 strain growth inhibition, hits give high values
Method in brief: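 A repair-deficient yeast strain is exposed to test compound, and growth is scored relative to vehicle-treated controls.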

[13] = NCI Yeast Anticancer Drug Screen. Data for the rad18 strain (AID 177); conditions: S. cerevisiae rad18 mutant growth inhibition, hits give high values
Method in brief: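 DNA-repair-defective yeast; compound treatment; growth inhibition scored against vehicle.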

[14] = at 5.0 µM (retest, dose inferred, filed as 0.5)
[15] = at 50.0 µM (retest, dose inferred, filed as 5.0)

Measured: growth inhibition

CCOc1nc(OCC)nc(-c2cccn2-c2ccccc2)n1
active: [1]; at 100.0 µM 94% | [3]; at 100.0 µM 96% | [4]; [14] 85% | [4]; [15] 100% | [4]; at 50.0 µM 70.3% | [4]; at 100.0 µM 92% | [5]; [14] 93% | [5]; [15] 100% | [5]; at 100.0 µM 93% | [6]; [15] 74% | [7]; at 100.0 µM 91% | [8]; [15] 83% | [9]; [15] 87% | [9]; at 100.0 µM 94% | [10]; at 100.0 µM 95% | [11]; at 100.0 µM 95% | [12]; [14] 86% | [12]; [15] 100% | [12]; at 50.0 µM 80.2% | [13]; at 100.0 µM 93%
inactive: [1]; at 1.2 µM -19% | [1]; at 3.7 µM -22% | [1]; at 11.0 µM -13% | [1]; at 33.0 µM -11% | [2]; at 1.2 µM 1% | [2]; at 3.7 µM 5% | [2]; at 11.0 µM 23% | [2]; at 33.0 µM 12% | [2]; at 100.0 µM 40% | [3]; at 1.2 µM 1% | [3]; at 3.7 µM 8% | [3]; at 11.0 µM 6% | [3]; at 33.0 µM 25% | [4]; at 1.2 µM 7% | [4]; at 3.7 µM 40% | [4]; at 11.0 µM 35% | [4]; at 33.0 µM 26% | [5]; at 1.2 µM -4% | [5]; at 3.7 µM 9% | [5]; at 11.0 µM -6% | [5]; at 33.0 µM 12% | [5]; at 50.0 µM 59.7% | [6]; [14] -13% | [7]; at 1.2 µM -2% | [7]; at 3.7 µM 0% | [7]; at 11.0 µM 11% | [7]; at 33.0 µM 6% | [8]; [14] 55% | [9]; at 1.2 µM 19% | [9]; at 3.7 µM 36% | [9]; [14] 14% | [9]; at 11.0 µM 32% | [9]; at 33.0 µM 43% | [10]; at 1.2 µM -3% | [10]; at 3.7 µM 8% | [10]; at 11.0 µM 1% | [10]; at 33.0 µM 38% | [11]; at 1.2 µM 16% | [11]; at 3.7 µM 15% | [11]; at 11.0 µM 14% | [11]; at 33.0 µM 43% | [13]; at 1.2 µM -4% | [13]; at 3.7 µM 15% | [13]; at 11.0 µM 19% | [13]; at 33.0 µM 19%
